In one assay the target is NDUFAB1. The experiment in a line: pooled miR-30 sensor sort-seq; sequence = guide strand. The following applies: shRNA.
For TTTACTGAAAGCTTCTCTGGGT, the sensor-assay potency score (higher = more potent) turned out to be 0.584.
Still for that read-out and setting: the value for TAATCTACAATTTCTTGTGGAC was -0.35; that for AAGTCCATCAGAATCACTCTGT was 0.545.
Sequence TGTAACTCTACCAGGAACCTGC registered a sensor-assay potency score (higher = more potent) of 0.262.
Sequence TACAATTTAAATACAAGTCCAT displayed a sensor-assay potency score (higher = more potent) of 0.341.
For TTCTTGTGGACACATTAACTTT, the sensor-assay potency score (higher = more potent) was -1.46.
Sequence TACAATTTCTTGTGGACACATT registered a sensor-assay potency score (higher = more potent) of -0.835.
In turn, TTACTGAAAGCTTCTCTGGGTC displayed a sensor-assay potency score (higher = more potent) of 0.337.

In a further assay the target is NDUFC1. The assay is described as above. The following applies: shRNA.
Regarding TTTGATGAGATAGATCCACAAG, the sensor-assay potency score (higher = more potent) was -1.07.
In turn, TTGTACTCTAAAATATCTTCAT returned a sensor-assay potency score (higher = more potent) of -0.343.
TTTACAACTCAACAGATGGTGA: the sensor-assay potency score (higher = more potent) is -0.815.
The same measure, in the same setting: the value for TAAAATATCTTCATTGTGTTGT was 1.09; that for TTTGATCGCACTGAAGGGCCGC was -0.255; that for TTTTGTACTCTAAAATATCTTC was -0.163.
The same measure, in the same setting: the value for TTGATCGCACTGAAGGGCCGCT was -0.209.
Sequence TAGATCCACAAGAAGACAGTGG came in with a sensor-assay potency score (higher = more potent) of 0.0941.
TAGAACTTTGATCGCACTGAAG: the sensor-assay potency score (higher = more potent) was -1.43.
As to TTGTTTGATGAGATAGATCCAC, the sensor-assay potency score (higher = more potent) was -0.545.
TATATATTCACATATAACTTTT had a sensor-assay potency score (higher = more potent) of -0.874.
Consider TTCATTGTGTTGTTTGATGAGA, for which the sensor-assay potency score (higher = more potent) is -0.384.

For a further assay, the target named is NEBL. The description is as above. The following applies: shRNA.
The sequence TTGAATCTACATGACATGCAAC yielded a sensor-assay potency score (higher = more potent) of -0.738.
Sequence TTCATGTTGAGTGCCATCTTGC had a sensor-assay potency score (higher = more potent) of -0.598.
Same read-out and setting: the same measure for TTGTCTTAAAAGTATCTTCTAT: -0.254.
Consider ATCTCTTTTGTACTTGACCTGA, for which the sensor-assay potency score (higher = more potent) was -0.797.
In turn, TTCAATAATAGGAACGCGCAGT displayed a sensor-assay potency score (higher = more potent) of -0.234.
Sequence TTCAGGTGTATCTGCCACCGTG showed a sensor-assay potency score (higher = more potent) of -0.9.
As to TTTATGCCAATACTTATCCAGG, the sensor-assay potency score (higher = more potent) was -1.28.
TAGCTGTGAAGTCAGACCCTAA displayed a sensor-assay potency score (higher = more potent) of -1.2.
As to TTATTTGGTCCTGACATTCTGT, the sensor-assay potency score (higher = more potent) is -0.142.
In the case of TACATGGCTCGGTAGGTCCTTA, the sensor-assay potency score (higher = more potent) was -0.857.
Consider TTTGTACTTGACCTGACTCTGC, for which the sensor-assay potency score (higher = more potent) is -0.0804.
The same measure, in the same setting: the same measure for TAGATTTGGTGAATGCTGCATT: 0.277.

A further assay has as its target NEFH. Described as above. The following applies: shRNA.
Sequence TTTTTTCTTATCTTCAGCCTCT gave a sensor-assay potency score (higher = more potent) of 0.587.
For TTTTCTTATCTTCAGCCTCTTC, the sensor-assay potency score (higher = more potent) is -0.582.
The same measure, in the same setting: the same measure for TTCAACTTTGGATTCTTTGGGC: 0.436; for TATTGCTAACAGAAATTCCTGT: 0.67.
The sequence TCTCTTGCTAACATATTGCTAA gave a sensor-assay potency score (higher = more potent) of -0.697.
The sequence TAAGCTATCATAATTGTCCATC came in with a sensor-assay potency score (higher = more potent) of -0.916.
Consider TTCGACAGCAGGTTCCTTCTTC, for which the sensor-assay potency score (higher = more potent) stood at 0.393.
On to TTGGTGTCTTTTTTCTCCGGTG, for which the sensor-assay potency score (higher = more potent) is -0.602.

For the origin of these results see the OligoGym collection.
Note: reference of the scale not given here.
